In PubChem BioAssay (NCI):
This is part of a sample that, as a whole, favours compounds with a hit. Of some 83,000 tested, about 20% had one in any assay.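 Growth was measured after 48 h exposure to one concentration of compound in 96-well plates. Values under 10 count as active.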 The source made the active and inactive calls.

The molecules below were run on NCI-H226 lung (assay: NCI-60 one-dose screen, 48 h (100 = growth as untreated, 0 = no growth, -100 = all killed)). Details: 10 µM unless noted.

Structure (SMILES)	growth
O=C1c2ccccc2C(=O)c2c1ccc1[nH]c(-c3cccs3)nc21	91.9% (inactive)
CN1CCN(Cc2ccc(NC(=O)c3cncc(C#Cc4cncn5ccnc45)c3)cc2C(F)(F)F)CC1	34.4% (inactive)
CC(C)(C)c1cc(/C=N\NC(=O)/C=C/C=C/c2ccc3c(c2)OCO3)c(O)c(C(C)(C)C)c1	75.9% (inactive)
CCCc1cc(=O)n2c(C(=O)Nc3ccc(F)cc3)c(C(=O)Nc3ccc(F)cc3)sc2n1	69.5% [30 µM] (inactive)
O=C(O)COc1ccc(Cl)cc1C1CCCCC1	92.8% (inactive)
NC(=O)c1cc(Br)ccc1NC(=O)/C=C/c1ccccc1	66.9% (inactive)
Cc1nn(-c2ccc(F)cc2)c2ncnc(Oc3ccc(NC(=O)Nc4ccc(Cl)c(C(F)(F)F)c4)cc3)c12	103% (inactive)
CSc1nc(-c2cccc(NC(=O)CCl)c2)c(C#N)c(=O)n1C	89.2% (inactive)
CCCCN(CCCC)CCCn1c(-c2ccccc2)ccc1-c1ccccc1	53.6% (inactive)
Cc1c(/C=C/[N+](=O)[O-])ccc2c1[nH]c1ccccc12	54.3% (inactive)
c1ccc(Cn2cc(-c3nc4ccccc4s3)c3cccnc32)cc1	92.4% (inactive)
O=C(N/N=C/c1c[nH]c2ccccc12)c1cc(-c2ccccc2)on1	87.6% (inactive)
CCCn1c(=O)[nH]c(N)c([C@H]2c3ccccc3Oc3[nH]c(=O)n(CCC)c(=O)c32)c1=O	102% (inactive)
CC(=O)O[C@H]1[C@@H]2OC(=O)C(CSc3ccccc3)[C@@H]2C[C@H]2O[C@]2(C)CC/C=C(\C)CCC[C@@H]1C (some centres undefined)	47.9% (inactive)
